NLRP3 yeast inh = NALP3 inflammasome inhibitors in reconstituted yeast, primary screen, luminescence, uHTS; 330,000 tested, 0.39% active; inhibition, % at 10 µM; Yeast reconstituted NLRP3/ASC/caspase-1, beta-gal luminescence, 24 h; AID 2825, 2010;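 active means inhibition of 50% or more; inactive means inhibition below 50%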
NALP1 yeast inh = NALP1 inflammasome inhibitors in reconstituted yeast, colorimetric, S. cerevisiae, triplicate retest. S. cerevisiae NALP1/ASC/caspase-1 growth, X-gal OD620, 72 h. inhibition, % at 10 µM. 280,000 tested, 0.61% active; in the data active means inhibition mostly above about 24%, no sharp cut-off; inactive means mostly below about 32%
TIM10 inh = growth inhibitors of isogenic TIM10 control yeast, primary screen, counter-screen for tim10-1 yeast inhibitor project, luminescence, uHTS; S. cerevisiae TIM10 strain growth, BacTiter-Glo luminescence, 24 h; 330,000 tested, 1.4% active; inhibition, % at 10 µM; AID 463195, 2010;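 active means inhibition of 40% or more at the single tested concentration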;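 further: wild-type TIM10 isogenic control strain grown at permissive 25 °C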
tim10-1 inh = growth inhibitors of tim10-1 mutant yeast, primary screen, luminescence, uHTS | S. cerevisiae tim10-1 ts strain growth, BacTiter-Glo, 24 h | inhibition, % at 20 µM | 330,000 tested, 2.2% active | AID 463190, 2010;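 active means inhibition of at least 40%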;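 further: mutant grown at 25 °C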
PfHsp90 yeast 2 = growth inhibition of PfHsp90-expressing yeast, primary screen, antimalarial PfHsp90 inhibitor project, S. cerevisiae, BacTiter-Glo luminescence, single point, set 2. 310,000 tested, 0.32% active. AID 504621, 2011. BacTiter-Glo ATP, 48 h; yeast lacking PDR1 and PDR3 efflux regulators. inhibition, % at 9.4 µM;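 active means every replicate shows inhibition above about 80%, whatever the replicate mean, limit read from the data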
tim23-1 inh = growth inhibitors of tim23-1 mutant yeast, primary screen, luminescence, uHTS. S. cerevisiae tim23-1 growth, BacTiter-Glo luminescence, 24 h. inhibition, % at 20 µM. 330,000 tested, 1.3% active. AID 463212, 2010;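 active means growth inhibition of the mutant yeast at or above 50%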;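 further: temperature-sensitive mutant grown at 25 °C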
tim10-1 confirm = growth inhibitors of tim10-1 mutant yeast, confirmation, single concentration, luminescence, S. cerevisiae; S. cerevisiae tim10-1 ts strain growth, BacTiter-Glo, 24 h; 7,400 tested, 56% active; AID 463213, 2010; inhibition, % at 20 µM; shares compounds with tim10-1 inh;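 active means inhibition of yeast growth at or above a set limit in either of two repeat tests at 20 µM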;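 further: tim10-1 mutant grown at permissive 25 °C to find synthetic lethal compounds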
Of the large screens only hits and unclear results are named; the others gave an inactive call (follow-up assays come after a bar, where shown). An excerpt weighted towards active compounds, which were near 4.1% of everything screened.

Cc1ccc(N2CCN(S(=O)(=O)c3ccc4oc(=O)ccc4c3)CC2)c(C)c1	none
Cc1cccc(NC(=O)c2cc(-c3ccco3)nc3ccccc23)n1	tim10-1 inh 41 | tim10-1 confirm inactive
O=S(=O)(CCSc1nc2ccccc2o1)c1nc2ccccc2s1	none
CCCCN(C(=O)C(C)(C)Oc1ccc(Cl)cc1)c1c(N)n(CCC)c(=O)[nH]c1=O	none (no result: NALP1 yeast inh)
COc1ccc(-c2cc(-c3ccccc3O)[nH]n2)cc1OC	none (no result: PfHsp90 yeast 2)
CCCCN(CC)CCNC(=O)c1cc2cc3ccc(Cl)cc3nc2o1	none
CC(C)(C)NC(=O)CSc1ncnc2c1nnn2Cc1ccccc1Cl	tim10-1 inh 48 | tim10-1 confirm inactive
Brc1ccc(CSc2nnc(-c3ccccn3)n2Cc2ccco2)cc1	tim10-1 inh 40 (no result: PfHsp90 yeast 2) | tim10-1 confirm 33
CC(=O)N1CCOc2ccc(S(=O)(=O)N3CC(C)CC(C)C3)cc21 (stereo not drawn)	none
CC1(C)CN=c2s/c(=C\c3ccc(Cl)cc3)c(=O)n2C1	tim10-1 inh 41 | tim10-1 confirm inactive
Cc1ccc(S(=O)(=O)/N=C2/NC(=O)/C(=C\c3cc(Br)cc(Br)c3O)S2)cc1	tim10-1 inh 42 | tim10-1 confirm 37
CC(=O)N(C)c1ccc(OCC(O)Cn2c(C)nc3ccccc32)cc1 (stereo not drawn)	none (no result: PfHsp90 yeast 2)
S=C(Nc1ccccc1)Nc1ccc(Cl)cc1Cl	none
COc1cccc(CNC(=O)CSc2nnc3c(n2)[nH]c2ccccc23)c1	none
COc1ccc(OC)c(S(=O)(=O)NCC(c2ccco2)S(=O)(=O)c2ccccc2)c1 (stereo not drawn)	tim10-1 inh 43 (no result: NALP1 yeast inh, PfHsp90 yeast 2) | tim10-1 confirm 38
CC(=O)N1CCOc2ccc(S(=O)(=O)N3CCCCC3)cc21	none
CCCCCCSC1=C(C#N)C(c2ccc(C)o2)CC(=O)N1 (stereo not drawn)	tim10-1 inh 40.8 | tim10-1 confirm inactive
COc1cccc(Nc2ncnc3c2cnn3-c2cccc(C)c2)c1	none (no result: PfHsp90 yeast 2)
Cc1csc(SCC(=O)N(C)C2CCS(=O)(=O)C2)n1 (stereo not drawn)	none (no result: NALP1 yeast inh)
Nc1cccc(-c2c[nH]c3ncc(-c4cccnc4)cc23)c1	none (no result: NLRP3 yeast inh, NALP1 yeast inh, TIM10 inh, tim10-1 inh, tim23-1 inh)
O=C(NC(c1cccnc1)C(F)(F)F)c1cc(COc2ccc3c(c2)CCCC3)on1 (stereo not drawn)	tim10-1 inh 41.8 | tim10-1 confirm inactive
Cc1ccc(N(CC(=O)N2CCN(c3ccc(F)cc3)CC2)S(=O)(=O)c2c(C)noc2C)cc1	tim10-1 inh 40.9 | tim10-1 confirm inactive
Cc1ccc(-c2cc([C@H]3[C@@H]4C=CCC[C@@]4(C)C(=O)N3Cc3ccccc3)ccc2F)cc1	none
NNC(=O)c1cc2ccccc2[nH]1	none
O=C(c1ccc2c(c1)OCCO2)N1CCN(c2ncc(C(F)(F)F)cc2Cl)CC1	tim10-1 inh 48 (no result: NALP1 yeast inh) | tim10-1 confirm 34
N/C(=N\OC(=O)CCCOc1ccccc1)c1cccc([N+](=O)[O-])c1	tim10-1 inh 55 | tim10-1 confirm 46
COc1cc(C(C#N)N2N=C(c3ccccc3)CC2c2ccccc2)ccc1O (stereo not drawn)	tim10-1 inh 43 | tim10-1 confirm inactive
CCOC(=O)N1CCN(Cc2cc(=O)oc3ccc4ccccc4c23)CC1	none
CCC1CCCCN1CCCNC(=O)Cn1nc(C)n2nc(-c3ccccc3)cc2c1=O (stereo not drawn)	none
O=C(O)CNC(=O)c1ccc(OC(F)F)cc1	none
COc1cccc(C(O)C2OC(=O)c3ccccc32)c1OC (stereo not drawn)	none (no result: NALP1 yeast inh, PfHsp90 yeast 2)
Cc1ccc(C(=O)NCCC2=CCCCC2)cc1S(=O)(=O)N1CCCCC1	tim10-1 inh 41 (no result: NALP1 yeast inh) | tim10-1 confirm inactive
O=C(CN1CCC(n2nnc3cc(F)ccc32)CC1)N1CCCc2ccccc21	none (no result: PfHsp90 yeast 2)
O=C(CSc1nnc(-c2ccccn2)n1Cc1ccco1)c1ccccc1	none
Cc1ccccc1-n1c(SCC(=O)Nc2ccccc2)nc2nc3c(cc2c1=O)CCCC3	tim10-1 inh 44 | tim10-1 confirm inactive
COc1ccc(C/C(=N\OC(C)=O)c2ccc(OC)cc2)cc1	tim10-1 inh 46 | tim10-1 confirm 45
CCOc1ccc(-c2nc3n(c(=O)c2C#N)CCS3)cc1	none
Cc1ccc(C(=O)O/N=C2/CC3CCC2(C)[C@@]3(C)CBr)cc1 (stereo partly drawn)	none
Fc1ccc(Cn2nnnc2C(c2ccc(Cl)cc2)N2CCSCC2)cc1 (stereo not drawn)	tim10-1 inh 42 | tim10-1 confirm inactive
Cc1ccc2nc(C)c(CN3CCN(c4ccc([N+](=O)[O-])cc4Cl)CC3)n2c1	none
CCCNC(=S)Nc1cccc(C(F)(F)F)c1	none
CC(C)c1nnc(NC(=O)C2CCCCC2)s1	none
COc1ccc(/C(C)=N/OCC(=O)Nc2nc3ccccc3s2)cc1	tim10-1 inh 42 | tim10-1 confirm 29
COC(=O)c1ccc(Nc2cc(C)nc(-c3ccccc3O)n2)cc1	none
CCC(C)Nc1nc(N)c([N+](=O)[O-])c(Nc2cc(OC)ccc2OC)n1 (stereo not drawn)	tim10-1 inh 40 | tim10-1 confirm inactive
Cn1c(N/N=C/c2cc3ccccc3nc2Cl)nc2ccccc21	tim10-1 inh 42 | tim10-1 confirm 33
CCCCCCCCOC(=O)c1c(CSC(=N)N)n(C)c2cc(Br)c(OC(C)=O)cc12	tim10-1 inh 46 (no result: PfHsp90 yeast 2) | tim10-1 confirm inactive
CCC(C)c1ccc(NC(=O)CC(C)=O)cc1 (stereo not drawn)	tim10-1 inh 42 | tim10-1 confirm inactive
CN(C)c1cnn(-c2ccccc2)c(=O)c1Cl	none
O=C(NCc1n[nH]c(=S)n1-c1ccccc1Cl)c1ccc(S(=O)(=O)N2CCCCC2)cc1	none
COc1cccc2c1C1COC3C4CC(C(=O)O)C(C(C2)N13)N4C (stereo not drawn)	none (no result: NLRP3 yeast inh, NALP1 yeast inh, TIM10 inh, tim10-1 inh, tim23-1 inh)
c1ccc(-c2nnc3ccc(N4CCC5(CC4)OCCO5)nn23)cc1	tim10-1 inh 43 | tim10-1 confirm inactive
Cc1ccc(-c2ccc(/C=N/NC(N)=S)o2)cc1	tim10-1 inh 42 | tim10-1 confirm inactive
Cc1ccccc1NS(=O)(=O)c1cc(C(=O)N2CCc3ccccc3C2)ccc1C	tim10-1 inh 42 (no result: PfHsp90 yeast 2) | tim10-1 confirm 33

High-throughput results from PubChem BioAssay.
